“And” between values parts separate entries of the source, which are not always exact repeats. Equal values may be shown once. About 470 (0.67%) of roughly 70,000 compounds were called active. About 18% were inconclusive and are not listed. The entries come from a sample that favours actives as a whole. Entries that show only a call come without a potency. A number with no mark means an inactive call. The call rests on the fitted dose curve.
Test: qHTS Assay for Anthrax Lethal Toxin Internalization; further: nearly all actives have a fitted effect of over 50% in size
Conditions: Cells, FRET ratio (460/530); series mostly up to 40 µM
Potency means the concentration at half of the fitted maximal effect.

**Q.** With `CC(Cc1ccccc1)C(=O)N(C)Cc1ccccc1` (stereo not drawn) as the compound, how does the activity change, negative = inhibition read?
**A.** inactive

**Q.** With `CCC[C@@H]1C[C@@]1(CCC)C(NS(=O)(=O)c1cccc2cccnc12)c1ccc(Cl)cc1` (stereo partly drawn) as the compound, how does the activity change, negative = inhibition read?
**A.** inactive

**Q.** Which activity change, negative = inhibition does the source give for `COC(=O)CCCCCN1C(=O)NC(c2ccc(-c3ccccc3)cc2)C(C(=O)OCc2ccccc2)=C1C` (stereo not drawn) here?
**A.** inactive

**Q.** Which activity change, negative = inhibition does the source give for `CC(C)C[C@@H](CC(=O)N[C@@H](CCC(=O)O)CC(=O)O)NC(=O)[C@@H]1CCCC[C@H]1NC(=O)C[C@@H](NC(=O)C[C@H](CO)NC(=O)[C@@H]1CCCC[C@H]1N)C(C)C` here?
**A.** inactive

**Q.** For `COc1ccc(N)c(OC)c1`, which activity change, negative = inhibition is on record?
**A.** inactive

**Q.** For `Cc1ncc(CC(=O)n2cc(C(=O)c3cc(Cl)ccc3O)cn2)s1`, which activity change, negative = inhibition is on record?
**A.** inactive

**Q.** For `COC(=O)[C@H]1C[C@@H]1[C@H](NC(=O)Oc1ccc(F)cc1)c1ccccc1`, which activity change, negative = inhibition is on record?
**A.** inactive

**Q.** Which activity change, negative = inhibition does the source give for `CN(C)CCCn1c2ccccc2c2cnccc21` here?
**A.** -25.7% [at 8 µM]

**Q.** With `Cc1ccnc(-n2sc3ccccc3c2=O)n1` as the compound, how does the Potency read?
**A.** 0.316 µM (active)

**Q.** With `O=C(Nc1ccccc1-c1nnn(CC(=O)N2CCN(c3ccccc3)CC2)n1)c1cccs1` as the compound, how does the activity change, negative = inhibition read?
**A.** inactive

**Q.** Which activity change, negative = inhibition does the source give for `CNC(=O)C1(C)C=CC2(CCCCC2)N1C(C)=O` (stereo not drawn) here?
**A.** inactive

**Q.** With `CC(=O)N1CCC2(CCCN(Cc3ccc(C#N)cc3)C2)CC1` as the compound, how does the activity change, negative = inhibition read?
**A.** inactive

**Q.** Which Potency does the source give for `Cc1ccccc1OCC(=O)Nc1ccc(N2CCN(C(=O)C(C)C)CC2)c(Cl)c1` here?
**A.** 12.6 µM (active)

**Q.** With `CCOC(=O)[C@]1(C(/C=C/c2ccco2)NC(=O)OC)CCCC1=O` (stereo partly drawn) as the compound, how does the activity change, negative = inhibition read?
**A.** -10.5% [at 8 µM]

**Q.** For `O=C(O)c1ccc(C(=O)O)c2c(C(=O)O)ccc(C(=O)O)c12`, which activity change, negative = inhibition is on record?
**A.** -1.24% [at 8 µM]

**Q.** For `CCCNC(=O)OC[C@@H]1O[C@H](c2ccccc2)C=C[C@@H]1Oc1ccc(OC)cc1`, which activity change, negative = inhibition is on record?
**A.** -2.83% [at 8 µM]

**Q.** With `COc1ccc(C(=O)N2CCC3(CCCN(C(c4ccccc4)c4ccccc4)C3)CC2)cc1` as the compound, how does the activity change, negative = inhibition read?
**A.** inactive

**Q.** With `NCCCNCCCCN(CCCN)/[N+]([O-])=N/O` as the compound, how does the activity change, negative = inhibition read?
**A.** inactive

**Q.** For `CS(=O)(=O)N1CCC2(CC1)CN(c1ccncc1)C2`, which activity change, negative = inhibition is on record?
**A.** inactive

**Q.** For `COC(=O)C(C(=O)OC)[C@@H]1CCCC(=O)C1`, which activity change, negative = inhibition is on record?
**A.** 8.84% [at 8 µM]

**Q.** Which activity change, negative = inhibition does the source give for `CCC(Sc1nncn1C)C(=O)Nc1nnc(-c2ccc(Cl)cc2)s1` (stereo not drawn) here?
**A.** inactive

**Q.** Which activity change, negative = inhibition does the source give for `N#Cc1nc(Cc2ccccc2)oc1NCCc1ccccc1` here?
**A.** inactive

**Q.** For `Cn1c2c(c(=O)n(C)c1=O)C1c3ccccc3OCC1C(C)(C)O2` (stereo not drawn), which activity change, negative = inhibition is on record?
**A.** inactive

**Q.** Which activity change, negative = inhibition does the source give for `CCCCCCOC(=O)NCC(O)c1ccccc1` (stereo not drawn) here?
**A.** inactive

**Q.** Which activity change, negative = inhibition does the source give for `N#Cc1nc(COc2ccc(-c3ccccc3)cc2)oc1NCc1cccnc1` here?
**A.** inactive

**Q.** Which activity change, negative = inhibition does the source give for `CCS(=O)(=O)N(C)[C@@H]1c2cc(C#N)ccc2OC(C)(C)[C@H]1O` here?
**A.** inactive

**Q.** For `C[C@@H](N)[C@@H](C)Cc1ccccc1`, which activity change, negative = inhibition is on record?
**A.** -3.08% [at 8 µM]

**Q.** For `CCOC(=O)C1Cn2c(nc3c(c2=O)C(C)(CC)Cc2ccccc2-3)S1` (stereo not drawn), which Potency is on record?
**A.** 6.31 µM (active)

**Q.** For `CO[C@H]1COC(=O)[C@H](Cc2ccccc2)NC(=O)C/C=C\[C@@H](C)[C@H](OC)COC(=O)C/C=C\[C@@H]1C`, which activity change, negative = inhibition is on record?
**A.** 30% [at 8 µM]

**Q.** For `O=C(COc1ccccc1Cl)Nn1cnnc1`, which activity change, negative = inhibition is on record?
**A.** inactive

**Q.** With `O=S(=O)(O)c1ccc(O)c2ncccc12.O=S(=O)(O)c1ccc(O)c2ncccc12.[Zn]` as the compound, how does the activity change, negative = inhibition read?
**A.** -0.63% [at 8 µM]

**Q.** For `COCCn1c(=O)c(-c2cccs2)nc2cncnc21`, which activity change, negative = inhibition is on record?
**A.** inactive

**Q.** With `CN(Cc1ccco1)c1ncncc1-c1ccoc1` as the compound, how does the activity change, negative = inhibition read?
**A.** inactive

**Q.** Which activity change, negative = inhibition does the source give for `CCCCC(CC)CN` (stereo not drawn) here?
**A.** inactive

**Q.** Which activity change, negative = inhibition does the source give for `COc1ccccc1N1CCN(C[C@@H]2CN3C(=O)N(C)c4ccccc4C3=N2)CC1` here?
**A.** inactive

**Q.** Which activity change, negative = inhibition does the source give for `CN(C)CCSS(=O)(=O)O` here?
**A.** -2.2% [at 8 µM]

**Q.** Which activity change, negative = inhibition does the source give for `Cc1c2c(nc3ccccc13)-c1cccc(=O)n1C2` here?
**A.** inactive

**Q.** With `O=C(NCCc1ccc2c(c1)OCCO2)c1cc2ccccc2o1` as the compound, how does the Potency read?
**A.** 12.6 µM (active)

**Q.** Which activity change, negative = inhibition does the source give for `Cc1nc2ccccc2c(=O)n1CCCn1ccnc1` here?
**A.** inactive

**Q.** With `Cc1cccc(NC(=O)COc2ccccc2C)n1` as the compound, how does the activity change, negative = inhibition read?
**A.** inactive

**Q.** With `CN1CCc2nc(-c3ccccc3)c(-c3ccccc3)cc2C1` as the compound, how does the activity change, negative = inhibition read?
**A.** -6.08% [at 8 µM]

**Q.** Which activity change, negative = inhibition does the source give for `N[C@@H](C(=O)O)c1ccc(P(=O)(O)O)cc1` here?
**A.** inactive

**Q.** For `CC(C)=CCC/C(C)=C/CO/N=C1/C[C@@H](O)[C@@H](O)[C@@H]2[C@@H]3C(=O)N(C(C)(C)C)C(=O)[C@H]3CC[C@H]12`, which activity change, negative = inhibition is on record?
**A.** 4.39% [at 1.6 µM]

**Q.** For `C[N+](C)(C)CCCCCNCC12CC3CC(CC(C3)C1)C2`, which activity change, negative = inhibition is on record?
**A.** inactive

**Q.** With `O=NO` as the compound, how does the activity change, negative = inhibition read?
**A.** inactive

**Q.** Which activity change, negative = inhibition does the source give for `Cc1ccc(S(=O)(=O)NC(=O)NN2C[C@H]3CCC[C@@H]3C2)cc1` here?
**A.** -1.11% [at 3.58 µM]

**Q.** Which activity change, negative = inhibition does the source give for `CC(=O)OCC1OC(C#Cc2ccccc2Cl)C=CC1OC(C)=O` (stereo not drawn) here?
**A.** -7.54% [at 8 µM]

**Q.** Which activity change, negative = inhibition does the source give for `C/C=C/C=C/C(=O)O` here?
**A.** inactive

**Q.** For `COc1ccc(-c2oc3cc(OC)ccc3c2C(=O)c2ccc(C#N)cc2)cc1`, which activity change, negative = inhibition is on record?
**A.** inactive

**Q.** For `O=C(O)c1nccnc1C(=O)Nc1ccc(Br)cn1`, which activity change, negative = inhibition is on record?
**A.** inactive

**Q.** Which activity change, negative = inhibition does the source give for `COc1ccccc1C(=O)C(O)c1ccccc1OC` (stereo not drawn) here?
**A.** inactive

**Q.** Which activity change, negative = inhibition does the source give for `CC(C)CSC[C@@H]1O[C@H](n2cnc3c(N)nccc32)[C@H](O)[C@@H]1O` here?
**A.** -14.1% [at 8 µM]

**Q.** Which activity change, negative = inhibition does the source give for `CC[C@]1(C)CC(=O)NC1=O` here?
**A.** inactive

**Q.** For `CC1CN(Cc2nc3c(c(=O)n(C)c(=O)n3C)n2Cc2cccc(Cl)c2)CC(C)O1` (stereo not drawn), which activity change, negative = inhibition is on record?
**A.** inactive

**Q.** With `COC(=O)[C@@]1(Cc2ccccc2)[C@H]2c3cc(C(=O)N(C)C)n(CCSCCO)c3C[C@H]2CN1C(=O)c1ccccc1` as the compound, how does the activity change, negative = inhibition read?
**A.** inactive

**Q.** Which activity change, negative = inhibition does the source give for `Cc1ccnc(N2CCC(C(=O)NC3CCCCCC3)CC2)n1` here?
**A.** inactive

**Q.** For `COc1ccccc1CNc1ccnc(-c2c(C)noc2C)n1`, which activity change, negative = inhibition is on record?
**A.** inactive

**Q.** For `CSc1nc2ccc(S(=O)(=O)N3CCc4ccccc43)cc2s1`, which activity change, negative = inhibition is on record?
**A.** inactive

**Q.** With `c1ccc2nc(C3=NCCN3)cnc2c1` as the compound, how does the activity change, negative = inhibition read?
**A.** inactive

**Q.** Which activity change, negative = inhibition does the source give for `C=CCOC(=O)C(C(C)=O)C(NC(=O)OC)c1ccccc1` (stereo not drawn) here?
**A.** -6.02% [at 8 µM]

**Q.** Which Potency does the source give for `Cc1nc2ccccc2c2oc(C(=O)NCCCN3CCC(C)CC3)cc12` here?
**A.** 5.01 µM (active)

**Q.** For `CC(=O)Oc1ccccc1C(=O)Nc1ncc([N+](=O)[O-])s1`, which Potency is on record?
**A.** 1.26 µM (active)

**Q.** For `CC(C)[C@@H](CC(=O)N[C@@H]1CCNC[C@H]1C(=O)N[C@H](CC(=O)N[C@@H](CCC(=O)O)CC(=O)O)Cc1ccccc1)NC(=O)C[C@H](CO)NC(=O)[C@@H]1CNCC[C@H]1N`, which activity change, negative = inhibition is on record?
**A.** inactive

**Q.** For `COC(=O)C1(Cc2ccccc2)C=C2C(=C(C)C(=O)C2C)CN1` (stereo not drawn), which activity change, negative = inhibition is on record?
**A.** inactive

**Q.** Which activity change, negative = inhibition does the source give for `Cc1ccc2oc(=O)ccc2c1` here?
**A.** inactive

**Q.** Which activity change, negative = inhibition does the source give for `COc1cc([C@H]2c3cc4c(cc3[C@@H](O[C@@H]3O[C@H]5CO[C@@H](C)O[C@]5(O)C[C@H]3O)[C@@H]3COC(=O)[C@H]23)OCO4)cc(OC)c1O` here?
**A.** inactive

**Q.** With `Cn1c(=O)n2n(c1=O)[C@H]1[C@H](O)[C@H]3O[C@H]3C(=O)[C@H]1CC2` as the compound, how does the activity change, negative = inhibition read?
**A.** 12.4% [at 8 µM]

**Q.** Which activity change, negative = inhibition does the source give for `CC(C)(C)[Si](OCC[C@@H]1C[C@@]1(C)[C@@H](NP(=O)(c1ccccc1)c1ccccc1)c1ccccc1)(c1ccccc1)c1ccccc1` here?
**A.** inactive

**Q.** For `O=Cc1c(Cl)cccc1Cl`, which activity change, negative = inhibition is on record?
**A.** inactive

**Q.** For `COc1ncc2nc(-c3ccc(Cl)cc3)c(=O)n(C)c2n1`, which activity change, negative = inhibition is on record?
**A.** inactive

**Q.** With `OCCCNCc1ccccn1` as the compound, how does the activity change, negative = inhibition read?
**A.** 9.72% [at 8 µM]

**Q.** With `CO[C@@H]1COC(=O)C/C=C\[C@H](C)[C@@H](NS(=O)(=O)c2ccc(C)cc2)COC(=O)C/C=C\[C@@H]1C` as the compound, how does the activity change, negative = inhibition read?
**A.** -10% [at 8 µM] and -6.83% [at 8 µM]

**Q.** With `Cc1ccccc1N1CCN(S(=O)(=O)C[C@@]23CC[C@H](C[C@H]2NC(=O)[C@@H](N)CCS(C)(=O)=O)C3(C)C)CC1` as the compound, how does the activity change, negative = inhibition read?
**A.** inactive

Source: PubChem BioAssay AID912 (National Center for Advancing Translational Sciences (NCATS), 2007)
